# From PubChem BioAssay (NCI)
# About 83,000 compounds went through this panel and 20% of them were active in at least one assay; those are over-represented in the sample as a whole.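 How to read the values: 0–100, growth inhibition (40 = 60% inhibited); 0, no net growth; -100 to 0, cell death (-40 = 40% of starting cells died; -100 = all dead).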 Unmarked numbers belong to inactive results. Activity calls are given as the source filed them. The calls were made as follows: active = growth percent below 10; inactive = the rest.
# What was measured:
# Experiment in all cases: NCI-60 one-dose screen, 48 h (100 = growth as untreated, 0 = no growth, -100 = all killed)
# Settings in all cases: 10 µM unless noted
# SR leukemia = tested on: SR leukemia
# RPMI-8226 leukemia = tested on: RPMI-8226 leukemia
# OVCAR-8 ovarian = tested on: OVCAR-8 ovarian
# OVCAR-5 ovarian = tested on: OVCAR-5 ovarian
# OVCAR-4 ovarian = tested on: OVCAR-4 ovarian
# SK-OV-3 ovarian = tested on: SK-OV-3 ovarian
# IGROV1 ovarian = tested on: IGROV1 ovarian
# OVCAR-3 ovarian = tested on: OVCAR-3 ovarian
# HS 578T breast = tested on: HS 578T breast
# NCI/ADR-RES ovarian = tested on: NCI/ADR-RES ovarian
# T-47D breast = tested on: T-47D breast
# BT-549 breast = tested on: BT-549 breast
# MDA-MB-435 melanoma = tested on: MDA-MB-435 melanoma
# SW-620 colon = tested on: SW-620 colon
# MCF7 breast = tested on: MCF7 breast
# HCT-116 colon = tested on: HCT-116 colon
# HCC-2998 colon = tested on: HCC-2998 colon
# KM12 colon = tested on: KM12 colon
SMILES,growth (SR leukemia) [%],growth (RPMI-8226 leukemia),growth (OVCAR-8 ovarian) [%],growth (OVCAR-5 ovarian) [%],growth (OVCAR-4 ovarian) [%],growth (SK-OV-3 ovarian) [%],growth (IGROV1 ovarian) [%],growth (OVCAR-3 ovarian),growth (HS 578T breast),growth (NCI/ADR-RES ovarian) [%],growth (T-47D breast) [%],growth (BT-549 breast) [%],growth (MDA-MB-435 melanoma),growth (SW-620 colon) [%],growth (MCF7 breast),growth (HCT-116 colon) [%],growth (HCC-2998 colon) [%],growth (KM12 colon) [%]
COc1cc(Nc2cc(O)c3c(=O)cc(-c4ccccc4)oc3c2)cc(OC)c1,17.3,17.1%,26.1,45.5,59.3,35.9,42.1,0.368% (active),12.4%,22.2,55.2,80.2,4.04% (active),24.9,23.5%,13,32.4,21
O=C1Nc2c(ccc(Cl)c2Cl)/C1=C/c1ccc(O)cc1,42,78.6%,92.3,90.6,72.9,86.4,42.6,92.9%,89%,96.6,61.2,82.3,101%,79.1,54.1%,72.6,80.5,85.9
CC(=O)c1c(C)[nH]c(-c2nc3ccc(N4CCN(C)CC4)cc3[nH]2)c1-c1ccccc1,28.4,3.67% (active),45.6,34.8,33.4,20.5,23.8,28.8%,9.13% (active),36.3,20.3,81.9,19.8%,54.8,7.32% (active),59.6,27.8,39.7
CCCCCN1C=C/C(=C\C(=O)N(C)c2cccc3ccccc23)c2ccccc21,81.5,78.5%,98.4,109,86.5,99.6,93.7,96.9%,99.9%,106,87.9,99.4,100%,94.3,91.3%,86.9,102,103
COc1ccc(Cc2nc3cc(OC)c(OC)cc3c(=O)[nH]2)cc1,36.1,52.6%,73.5,78.6,105,148,65.7,78.9%,77.5%,74.8,96,159,87.3%,14.3,91.6%,72.6,53.7,18.9
